USP28 block – blocks human USP28 ubiquitin-rhodamine cleavage; Q96RU2; purified USP28, Ub-rhodamine cleavage fluorescence, 30 min; inhibition, % at 25 µM; 47,000 compounds, 3% hits
USP17 block – blocks human USP17 ubiquitin-rhodamine cleavage; A8MUK1; purified USP17, Ub-rhodamine cleavage fluorescence, 3 h; inhibition, % at 50 µM; 47,000 compounds, 6.5% hits
OTUD3 block – blocks human OTUD3 ubiquitin-rhodamine cleavage; AID 1645858; purified OTUD3, Ub-rhodamine fluorescence, 2 h; Q5T2D3; 47,000 compounds, 0.7% hits; inhibition, % at 25 µM
USP8 inh – human USP8 deubiquitinase inhibition | P40818 | purified USP8, Ub-rhodamine cleavage fluorescence, 30 min | inhibition, % at 20 µM | 47,000 compounds, 4.2% hits
USP30 block – blocks human USP30 ubiquitin-rhodamine cleavage | Q70CQ3 | purified USP30, Ub-rhodamine cleavage fluorescence | inhibition, % at 25 µM | 47,000 compounds, 5.3% hits | AID 1645860
Target sequence (Q70CQ3 whole entry, looked up): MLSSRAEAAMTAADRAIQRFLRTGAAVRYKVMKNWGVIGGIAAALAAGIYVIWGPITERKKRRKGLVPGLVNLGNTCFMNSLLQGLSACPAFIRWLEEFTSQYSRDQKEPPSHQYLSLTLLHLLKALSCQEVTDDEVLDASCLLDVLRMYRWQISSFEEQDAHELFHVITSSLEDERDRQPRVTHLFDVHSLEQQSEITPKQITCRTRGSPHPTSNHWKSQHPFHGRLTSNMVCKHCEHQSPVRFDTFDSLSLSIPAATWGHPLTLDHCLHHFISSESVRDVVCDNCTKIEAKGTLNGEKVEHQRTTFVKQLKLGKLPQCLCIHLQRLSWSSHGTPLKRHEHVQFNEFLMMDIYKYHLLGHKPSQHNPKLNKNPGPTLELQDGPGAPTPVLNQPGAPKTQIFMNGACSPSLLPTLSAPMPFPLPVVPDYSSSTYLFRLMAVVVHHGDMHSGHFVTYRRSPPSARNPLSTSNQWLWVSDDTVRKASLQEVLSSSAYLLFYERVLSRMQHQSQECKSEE
A number is an active result; 0 = inactive; - = not tested or not shown. Compounds with a hit are over-represented: about 13% of the library has one in this group of screens. Rule as the data show it: active = inhibition above about 30%; inactive = the rest.

SMILES | USP28 block | USP17 block | OTUD3 block | USP8 inh | USP30 block
CCOc1ccc(N2C(=O)N(CC(=O)c3ccc(F)cc3)c3ccccc3S2(=O)=O)cc1 | 0 | 0 | 0 | 0 | 0
COc1ccc(-c2cc3n(n2)CCCN(C(=O)c2ccccn2)C3)cc1OC | 0 | 0 | 0 | 0 | 0
COC(=O)c1ccc(Cn2cnc3ccc(F)cc3c2=O)o1 | 87 | 0 | 0 | 0 | 0
c1ccc(CN(Cc2ccccc2)c2c3c(nc4ncnn24)CCC3)cc1 | 0 | 0 | 0 | 0 | 39
O=C(c1nc(-c2cn(-c3cccc(F)c3)nn2)no1)N1CCOCC1 | 0 | 0 | 0 | 0 | 0
O=C(CSc1nnc2c3ccccc3nc(-c3ccco3)n12)N1CCCc2ccccc21 | 0 | 0 | 0 | 34 | 0
O=C(/C=C/c1ccccc1Cl)NCc1ccncc1 | 0 | 0 | 0 | 0 | 0
O=C(NCc1cccnc1)c1cccc(-c2ccc(N3CCCC3)nc2)c1 | - | 0 | 0 | 0 | -
CCSc1ncc2c(=O)n(CC(=O)NC3CCCCC3)cnc2n1 | 0 | 0 | 0 | 0 | 0
CCc1ccc2nc(NC(=O)C3(c4ccccc4)CC3)sc2c1 | 0 | 0 | 0 | 0 | 0
Cc1c(Cc2ccccc2)c(=O)oc2cc3occ(-c4ccc5ccccc5c4)c3cc12 | 0 | 32 | 0 | 0 | 0
Cc1cccc(NC(=O)CCCc2nnc3c(=O)n(-c4cccc(F)c4)ccn23)c1 | 0 | 0 | 0 | 61 | 0
O=C(Nc1cnc(-c2ccc(F)cc2)nc1)C1CCC1 | 0 | 0 | 0 | 0 | 0
CC(=O)N1[C@@H](CNS(=O)(=O)c2cccc(F)c2)C[C@@]2(C)[C@@H](O)CCCC[C@@H]12 | 0 | 0 | 0 | 0 | 0
CC1=C(c2ccccc2)S(=O)(=O)N=C1N1CCCN(C(=O)c2ccccc2F)CC1 | 0 | 0 | 0 | 0 | 0
O=C(CN1CCc2ccccc2C1)Nc1nc(-c2ccc3c(c2)CCN3C(=O)C2CC2)cs1 | 0 | 0 | 0 | 0 | 0
Cn1cc(CCNC(=O)Nc2ccc(F)cc2)c2cccnc21 | 0 | 0 | 0 | 0 | 0
Nc1ncnc(Nc2cc([N+](=O)[O-])ccc2F)c1[N+](=O)[O-] | 0 | 0 | 0 | 0 | 0
Cc1ccc(C(=O)N2CCc3cc(-c4nc(NC(=O)CN5CCCCC5)sc4C)ccc32)cc1 | 0 | 0 | 0 | 0 | 0
COc1cc(NC(=O)Cn2nc(C(C)C)c(-c3cc(C)no3)cc2=O)cc(OC)c1 | 38.2 | 30.7 | 0 | 0 | 32.0
CN1CCCN(C(=O)c2ccn(-c3ccc4ccc(-c5cnn(C)c5)cn34)n2)CC1 | 0 | 0 | 0 | 0 | 0
Cc1ccc(-c2nc(-c3ccccc3)c(S(=O)(=O)CC(=O)Nc3ccc(C)c(C)c3)[nH]2)cc1 | 0 | 37 | 32 | 0 | 0
CC(=O)c1ccc(N2C(=O)N(Cc3cccc([N+](=O)[O-])c3)c3ccccc3S2(=O)=O)cc1 | 0 | 0 | 0 | 0 | 53
COc1cc(NC(=O)C(c2ccccc2)c2ccccc2)c(OC)cc1NC(=O)c1ccccc1 | 0 | 0 | 0 | 0 | 0
Cn1cnnc1Sc1ncnc(N)c1[N+](=O)[O-] | 0 | 0 | 0 | 0 | 34
SMILES | USP28 block | USP17 block | OTUD3 block | USP8 inh | USP30 block
CCc1cccc(C)c1NC(=O)Cn1c(=O)nc(N(C)c2ccccc2)c2ccccc21 | 0 | 0 | 0 | 0 | 0
CNc1nc(C2CCN(C(=O)C3(c4cccc(C)c4)CCOCC3)C2)nc2c1CCN(C)C2 (configuration not stated) | 0 | - | 0 | 37.3 | 0
Nc1c(-c2nc3ccccc3[nH]2)c2nc3ccccc3nc2n1Cc1cccc(Cl)c1 | 36.2 | 46.4 | 0 | 0 | 0
CCn1c(-c2cc(NC(=O)COC)n[nH]2)cc2ccccc21 | 0 | 0 | 0 | 0 | 0
Cc1ccc(C(=O)N2c3ncnn3C(c3ccccc3)CC2c2ccccc2)cc1 (configuration not stated) | 0 | 0 | 0 | 0 | 32
O=C(Nc1nccn1Cc1ccccc1)c1cc(-c2cccc(Cl)c2)on1 | 0 | 0 | 0 | 79.9 | 0
CC(C)(C)c1ccc(C(=O)OCC(=O)Nc2ccc3c(c2)OCO3)cc1 | 0 | 0 | 0 | 0 | 0
CCOc1c(OC)cccc1C1CN2C(=O)c3ccccc3C2c2[nH]c3ccccc3c21 (configuration not stated) | 0 | 0 | 0 | 0 | 0
CCOc1cc(=O)c(C(=O)Nc2ccc(C#N)cc2)nn1-c1ccccc1 | 0 | 0 | 0 | 0 | 0
O=C(COc1ccc(Cl)cc1)NCc1nnc(SCC(=O)N2CCN(c3ccccc3)CC2)o1 | 0 | 41 | 0 | 0 | 39
COc1ccc(C(=O)CSc2nc(-c3ccco3)nc3c2c(=O)n(C)c(=O)n3C)cc1 | 0 | 0 | 0 | 0 | 0
Clc1ccc(Oc2nc3ccccc3c3nnc(-c4ccc(Br)cc4)n23)c(Cl)c1 | 0 | 36.7 | 0 | 0 | 0
O=C(NCc1cccs1)C(NS(=O)(=O)c1cccc2nsnc12)c1ccccc1 (configuration not stated) | 0 | 0 | 0 | 0 | 0
O=C(NC1CC1)c1ccc(-c2ccc(N3CCCCC3)nc2)cc1 | 0 | 48 | 0 | 0 | 0
Cc1noc(C)c1CNc1ccc(Cl)cc1 | 0 | 0 | 0 | 39 | 0
COc1ccc(OC)c(CN2Cc3ccccc3OC3(CCOCC3)C2)c1 | 0 | 0 | 0 | 0 | 0
Cc1ccc(Cn2c(=O)c3ncccc3n(CC(=O)NCc3ccc(F)cc3)c2=O)cc1 | 78 | 77 | 45 | 81 | 84
COc1ccccc1NC(=O)c1ccc(-c2csc(C)n2)cc1 | - | 41 | 0 | 0 | -
COc1ccc(CC(=O)N(C)c2nc3c(s2)CCc2occc2-3)cc1 | 0 | 0 | 0 | 0 | 0
Cc1cc(C)c(C(=O)N2CCCC(C(=O)NC3CCCCC3)C2)[nH]1 (configuration not stated) | 0 | 0 | 0 | 0 | 0
O=C(Nc1ccc(F)cc1)c1c(O)c2cccnc2n(-c2ccccc2)c1=O | 0 | 0 | 0 | 0 | 0
Cc1ccc(-c2nc(-c3ccc(=O)[nH]c3)no2)cc1F | 0 | 0 | 0 | 0 | 0
COc1cnc(CSc2ccc(C)cc2)cc1OCC(=O)Nc1ccccc1 | 0 | 0 | 0 | 0 | 36
O=C(c1cnccn1)N1CCCC(c2ncc(Cc3ccc(Cl)cc3)o2)C1 (configuration not stated) | 0 | 0 | 0 | 0 | 0
O=C(CNc1nc(Nc2ccccc2)nc(Nc2ccccc2)n1)Nc1ccccc1F | 0 | 44 | 0 | 0 | 0
Cc1ccc(NC(=O)Cn2cncc(C(=O)NC3CCCC3)c2=O)c(F)c1 | 0 | 0 | 0 | 0 | 0
Cc1cccc(NC(=O)Cn2c(=O)nc(N(C)c3ccccc3)c3ccccc32)c1 | 41 | 0 | 0 | 0 | 0
